Compounds with a hit are over-represented: about 19% of the library has one in this group of screens.
IL1B secr inh: blocks inflammasome-driven IL-1 beta release; 360,000 tested, 4.7% active; activity change, % at 57.5 µM; AID 743279; THP-1 LPS/ATP IL-1B secretion, AlphaLISA, 16 h; stronger effect = lower value; in the data active = activity change below about -50%; inconclusive = mostly about -30% to -49%
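THP-1 cells pretreated 1 hr with compounds (up to 57.5 uM final), then stimulated with LPS (250 ng/mL final) plus ATP (1.25 mM final); secreted IL-1B measured by AlphaLISA after 16 hr, decreased signal indicating inhibition.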
HT1080-NT tox: kills 2HG-producing HT-1080-NT fibrosarcoma cells | AID 686970 | HT-1080-NT fibrosarcoma viability, CellTiter-Glo ATP luminescence, 48 h | Potency, µM (series often up to 46.1 µM), for the others: at the highest dose activity, negative = less viability, actives largely listed as cytotoxic | 360,000 tested, 1.6% active;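 note: NT is the 2HG producing partner of a matched IDH1 knockdown line; potency is the fitted concentration of half-maximal effect; 0% = DMSO-treated cells and -100% = media-only wells without cells; nearly all actives have a fitted effect of over 55% in size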
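HT-1080-NT fibrosarcoma cells (2HG-overproducing), 750 cells/well in RPMI with 5% FBS, dosed after 2 h and incubated 48 h at 37C. CellTiter-Glo luminescence normalized to DMSO and no-cell wells; concentration-response curves fitted and classed.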
HT1080 IDH1KD tx: kills HT-1080 cells with IDH1 knockdown; AID 686971; HT-1080 IDH1 knockdown viability, ATP luminescence, 48 h; 360,000 tested, 2% active; Potency, µM (series often up to 46.1 µM), for the others: at the top dose activity, negative = toxicity, actives largely listed as cytotoxic;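 note: potency is the fitted concentration of half-maximal effect; 0% = DMSO wells and -100% = cell-free medium wells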
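% activity derives from luminescence (CellTiter-Glo), normalised to DMSO and no-cell wells. HT-1080-IDH1KD cells, 750/well, had 48 h compound exposure at 37 °C.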
DT40 TDP1 CPT: DT40-hTDP1 cell growth loss with CPT | chicken DT40 Tdp1-/-;hTDP1 cells + 20 nM CPT, ATP luminescence, 48 h | Potency, µM (top dose mostly 46.2 µM), inactives show at the top dose activity change, negative = growth inhibition, hits mostly inhibitors | 420,000 tested, 12% active | AID 686979; note: potency is the fitted concentration of half-maximal effect; nearly all actives have a fitted effect of over 55% in size
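Chicken DT40 Tdp1-/- cells stably complemented with human TDP1 were seeded at 400 cells/well in medium containing 20 nM camptothecin, exposed to pin-transferred compounds, and grown at 37 °C for at least 48 hr. Viability was read as ATP luminescence.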
TDP1 cell noCPT: qHTS for Inhibitors of human tyrosyl-DNA phosphodiesterase 1 (TDP1): qHTS in cells in absence of CPT; 420,000 tested, 15% active; DT40 Tdp1-/- hTDP1 cells, no CPT, ATP luminescence, 48 h; Potency, µM (top dose mostly 46.2 µM), for inactives: at the top dose activity change, negative = growth inhibition, actives largely listed as inhibitors; note: potency is the fitted concentration of half-maximal effect; nearly all actives have a fitted effect of over 55% in size
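Stably hTDP1-transfected Tdp1-null chicken DT40 cells were treated with library compounds minus camptothecin and grown for at least 48 hr at 37 °C, after which cellular ATP was quantified by luminescence.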
Numbers without * were called inactive. Unless noted, calls come from the whole dose curve; as a rule, active = well fitted curve in the direction sought with a large enough effect; inconclusive = small, poorly fitted or top-dose-only effect, or another doubt; inactive = no such curve, though single readings can be large; an effect the other way counts as inactive or inconclusive. Unless noted, % is set by controls: 0 for no effect and ±100 for the full control effect.

Screening CCN1CCN(C(=O)c2cc(COc3ccc(F)cc3F)on2)[C@@H](C)C1=O returned IL1B secr inh 48.6, HT1080-NT tox -0.2%, HT1080 IDH1KD tx -2.7%, DT40 TDP1 CPT -40.5% and TDP1 cell noCPT 16.4µM*.
For CC(=O)Nc1ccc(CC(=O)NCCC(c2ccccc2)c2ccccc2)cc1 the results were IL1B secr inh 1.1, HT1080-NT tox 25.9µM*, HT1080 IDH1KD tx 32.6µM*, DT40 TDP1 CPT 16.4µM* and TDP1 cell noCPT 18.4µM*.
Screening CN1C(=O)C(CC(=O)Nc2ccc(F)cc2)N(NC(=O)c2cccc(F)c2)C1=S (centres undefined) returned IL1B secr inh 0.7, HT1080-NT tox 7.2%, HT1080 IDH1KD tx 8.2%, DT40 TDP1 CPT 11.6% and TDP1 cell noCPT -18.0%.
Screening CCc1nc2c(OCc3c(C)noc3C)cccn2c1N(C=O)Cc1ccc(OC)cc1 returned IL1B secr inh 5.7, HT1080-NT tox 0.7%, HT1080 IDH1KD tx 0.0%, DT40 TDP1 CPT 23.1µM* and TDP1 cell noCPT 14.6µM*.
For CCN1C[C@@H]2[C@@H]3C(=O)N(Cc4ccccc4)C(=O)[C@@H]3[C@](Cc3ccccc3)(C1=O)N2C(=O)c1ccc(Br)cc1 the results were IL1B secr inh -5.6, HT1080-NT tox 11.4%, HT1080 IDH1KD tx 4.7%, DT40 TDP1 CPT inconclusive and TDP1 cell noCPT inconclusive.
For CC(C)[C@H](NC(=O)c1ccc(C(C)(C)C)cc1)C(=O)N1CCN(Cc2ccc3c(c2)OCO3)CC1 the results were IL1B secr inh -72.3*, HT1080-NT tox inconclusive, HT1080 IDH1KD tx 18.4µM*, DT40 TDP1 CPT 3.66µM* and TDP1 cell noCPT 3.66µM*.
Screening C=CS(=O)(=O)N(Cc1ccccc1Br)[C@H](CO)CC(C)C returned IL1B secr inh inconclusive, HT1080-NT tox -12.3%, HT1080 IDH1KD tx -19.7%, DT40 TDP1 CPT 23.1µM* and TDP1 cell noCPT 10µM*.
`Cc1ccc(NC(=O)CN2C(=O)COc3ccc(S(=O)(=O)N4CCCCC4)cc32)cc1N(C)C` gave DT40 TDP1 CPT 23.1µM* and TDP1 cell noCPT 20.6µM*.
Screening CC(C)(C)OC(=O)C[C@@H]1C/C=C\C[C@H](CC(=O)N[C@H](CO)Cc2ccccc2)C(=O)N[C@H](C(C)(C)C)COC1=O returned IL1B secr inh -2.6, HT1080-NT tox 4.4%, HT1080 IDH1KD tx 0.2%, DT40 TDP1 CPT inconclusive and TDP1 cell noCPT inconclusive.
Cc1ccc(S(=O)(=O)NC(=O)c2ccc(-c3ccc(C)c4ccccc34)o2)cc1 was read as IL1B secr inh -13.2, HT1080-NT tox -0.2%, HT1080 IDH1KD tx -1.7%, DT40 TDP1 CPT inconclusive and TDP1 cell noCPT inconclusive.
CCn1c(SCC(=O)N=Nc2c(O)[nH]c3ccccc23)nc2ccccc21 was read as IL1B secr inh 0.8, HT1080-NT tox -12.5%, HT1080 IDH1KD tx -6.7%, DT40 TDP1 CPT 16.4µM* and TDP1 cell noCPT 16.4µM*.
`CSc1nc2ccc(NC(=O)c3cccs3)cc2s1` gave IL1B secr inh -24.6, HT1080-NT tox 0.0%, HT1080 IDH1KD tx -21.7%, DT40 TDP1 CPT inconclusive and TDP1 cell noCPT inconclusive.
Screening CCOC(=O)c1c(N)sc(-c2ccccc2)c1C returned IL1B secr inh inconclusive, HT1080-NT tox -14.0%, HT1080 IDH1KD tx inconclusive, DT40 TDP1 CPT inconclusive and TDP1 cell noCPT inconclusive.
COc1ccc(CCNc2oc(-c3ccc(C)cc3)nc2C#N)cc1OC was read as IL1B secr inh 70.4, HT1080-NT tox 10.9%, HT1080 IDH1KD tx 5.5%, DT40 TDP1 CPT inconclusive and TDP1 cell noCPT inconclusive.
For CCOc1ccc2oc(-c3ccccc3)c(C(=O)N3CCN(C)CC3)c2c1 the results were IL1B secr inh -11.2, HT1080-NT tox -8.8%, HT1080 IDH1KD tx -6.7%, DT40 TDP1 CPT 23.1µM* and TDP1 cell noCPT inconclusive.
`O=C(COC(=O)c1cc(-c2ccco2)nc2ccccc12)NCc1ccccc1` gave IL1B secr inh 9.7, HT1080-NT tox -13.7%, HT1080 IDH1KD tx -13.1%, DT40 TDP1 CPT -26.1% and TDP1 cell noCPT -23.6%.

Screening data as filed in PubChem.
